We go through eight molecules from PubChem BioAssay (NCI).

The panel holds about 83,000 compounds, 20% with a hit somewhere; the sample as a whole holds those more often.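 Step 1: grow cells in 96-well plates. Step 2: add test compound at a single concentration. Step 3: incubate 48 h. Step 4: record percent growth.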 Unmarked numbers belong to inactive results. Active and inactive are the calls of the source. Rule for the calls: active = growth percent below 10; inactive = the rest.

What all share (experiment): NCI-60 one-dose screen, 48 h (100 = growth as untreated, 0 = no growth, -100 = all killed)
Details in all cases: 10 µM unless noted

For assay [1], the system named is NCI-H23 lung.
For assay [2], the system named is NCI-H226 lung.
Assay [3] deals with NCI-H322M lung.
The test system of assay [4] is HOP-62 NSCLC.
Assay [5] deals with NCI-H460 lung.
The subject of assay [6] is HOP-92 NSCLC.
Assay [7] deals with NCI-H522 lung.
The test system of assay [8] is A549/ATCC NSCLC.
The subject of assay [9] is 786-0 renal.
Assay [10] concerns COLO 205 colon.
Assay [11] relates to DU-145 prostate.
Assay [12] deals with K-562 leukemia.
Assay [13] concerns MALME-3M melanoma.
The test system of assay [14] is MDA-MB-231 breast.
Assay [15] deals with RXF 393 renal.
For assay [16], the system named is SF-268 CNS.
In assay [17] the test system is SF-295 CNS.
Assay [18] deals with SF-539 CNS.
In assay [19] the test system is UACC-257 melanoma.
The test system of assay [20] is M14 melanoma.

Turning to `CC/C(=C(/c1ccc(Cl)cc1)c1ccc(OCCN2CCCC2)cc1)c1ccccc1`, the growth was 62% in assay [1]; 93.9% in assay [2]; 93.4% in assay [3]; 99% in assay [4]; 12.3% in [5]; 57.5% in [6]. In addition, the growth in assay [7] is 83%; in assay [8] it was 43.5%; in [9], 43.6%; in assay [10] it was -25.3% (active); in assay [11], 80.4%; in [12], 4.31% (active). The growth in [13] was 68.8%; in assay [14] it was 73.6%; in [15], 55.2%; in [16], 73.3%; in [17], 79%; in assay [18], 74.8%. Besides, the values for the growth in assay [19] and in assay [20] were 74% and 37.1%, respectively.

On to `CS(=O)(=O)c1ccc(/C(=N/NC(N)=S)c2ccc(F)cc2)cc1`, for which the growth in [1] was 97.9%; in [2] it was 107%; in assay [3], 104%; in assay [4], 105%; in assay [5], 102%; in assay [6], 112%. In addition, the growth in assay [7] was 99.6%; in assay [8] it was 108%; in assay [9], 102%; in assay [10], 116%; in [11], 108%; in assay [12], 85.1%. In addition, the growth is 104% in assay [13]; 107% in [14]; 85.1% in assay [15]; 98.8% in assay [16]; 106% in assay [17]; 102% in assay [18]. The growth in assay [19] is 102%; in assay [20], 104%.

On to `C#CCOc1ccc(C2=NN(C)C3N=C(Cl)c4ncn(C)c4N23)cc1OCC#C` (stereo not given), for which the growth in assay [1] was 89.7%; in [2], 83.4%; in assay [3] it was 90.2%; in [4], 95.5%; in assay [5], 105%; in [6], 79.8%. The growth in assay [7] was 87.3%; in [8] it was 104%; in assay [9] it was 105%; in assay [10] it was 102%; in [11], 104%; in [12], 93.5%. For the same molecule, the growth in [13] was 112%; in [14] it was 95.9%; in assay [15], 82.7%; in assay [16], 105%; in [17], 94.3%; in assay [18], 90%. The growth is 97.2% in assay [19] and 104% in assay [20].

Regarding `N#C/C(=C/C=C/c1ccccc1)S(=O)c1ccccc1` (stereo not given), the growth is -36.6% (active) in assay [1]; 12% in assay [2]; 10.4% in assay [3]; -25.6% (active) in [4]; -30% (active) in [5]; -58.5% (active) in [6]. For the same molecule, the growth in assay [7] is -68.3% (active); in assay [8], 2.3% (active); in assay [9], -89.7% (active); in assay [10], -56.4% (active); in assay [11], -89.5% (active); in assay [12], 5.48% (active). For the same molecule, the growth is -30.2% (active) in assay [13]; -54.2% (active) in [14]; -84% (active) in assay [15]; -31.3% (active) in assay [16]; -28.8% (active) in [17]; -74.5% (active) in assay [18]. Also, the results for the growth in [19] and in assay [20] were -33.9% (active) and -55.5% (active), respectively.

Consider `O=C(Nc1ncc(Cc2ccccc2Cl)s1)c1ccc2c(c1)OCCO2`, for which the growth in [1] was 40.8%; in assay [2] it was 30.1%; in [3], 48.9%; in assay [4] it was 28.3%; in assay [5], 5.42% (active); in assay [6], 56.3%. Moreover, the growth was 1.6% (active) in assay [7]; 20.8% in assay [8]; 41.2% in assay [9]; -3.85% (active) in assay [10]; 9.81% (active) in assay [11]; 8.27% (active) in assay [12]. In addition, the growth in assay [13] was 56.6%; in assay [14], 23.5%; in [15], 9.52% (active); in assay [16], 41.2%; in assay [17], 11.7%; in assay [18], -8.75% (active). The growth is 53.1% in assay [19] and 10.3% in assay [20].

For `CC(C)(C)CC(C)(C)Nc1c(-c2c(O)c3ccccc3oc2=O)nc2sccn12`, the growth in [1] is 97.9%; in [2], 88.9%; in [3] it was 86.7%; in assay [4] it was 85%; in assay [5], 111%; in [6], 107%. The growth was 83% in assay [7]; 90.8% in assay [8]; 109% in assay [9]; 102% in [10]; 113% in assay [11]; 101% in assay [12]. For the same molecule, the growth in assay [13] was 94%; in [14] it was 93%; in assay [15], 103%; in assay [16], 105%; in [17] it was 98.8%; in assay [18], 101%. Also, the growth in assay [19] was 81.4%; in [20], 97.2%.

Take `O=C(N/N=C/c1ccccc1Cl)c1ccccc1Nc1ccnc(C(F)(F)F)c1`: the growth in assay [1] is 16%; in assay [2], 3.35% (active); in assay [3], 6.53% (active); in assay [4], 1.91% (active); in [5], 3.5% (active); in assay [6], -17.1% (active). In addition, the growth in [7] is -20.5% (active); in assay [8], 7.28% (active); in assay [9], -30.4% (active); in assay [10], -38% (active); in assay [11], 29.4%; in [12] it was 4.98% (active). The growth was 5.72% (active) in assay [13]; -17.1% (active) in [14]; -13.4% (active) in [15]; 14.1% in assay [16]; -41.1% (active) in assay [17]; 4.39% (active) in assay [18]. Further, the growth in assay [19] is -2.5% (active); in assay [20], 23.1%.

For the molecule `Cn1cc(-c2nc(-c3c[nH]c4ccncc34)cs2)c2cc(F)ccc21`, the growth is -55.9% (active) in [1]; 57.9% in assay [2]; -75% (active) in assay [3]; -85.6% (active) in [4]; -70.5% (active) in [5]; -89.5% (active) in assay [6]. Moreover, the growth in [7] was -66.1% (active); in [8] it was -79.6% (active); in [9], -92.5% (active); in [10] it was -74.1% (active); in [11] it was -98.1% (active); in assay [12], -53.6% (active). The growth in assay [13] is -88.9% (active); in assay [14] it was -90.7% (active); in assay [15], -94.7% (active); in assay [16] it was -80.1% (active); in [17], -85.9% (active); in [18], -97.1% (active). Moreover, the growth in assay [19] is -73.1% (active); in [20], -87.3% (active).
